# Data from PubChem BioAssay (EPA / NIEHS).
# Results filed as inconclusive are left out. Activity calls are given as the source filed them. How the source made its calls: active means hit-call score of the fitted dose curve at least 0.9, where 1 is the maximum; inconclusive means response in the unintended direction; inactive means score below 0.9.
# Columns and labels:
# [1] = molecular target: human Peroxisome Proliferator-activated Receptor alpha (PPARa), PPARA (gene 5465) (UniProt Q07869); experiment: ATG_PPARa_TRANS: Attagene TRANS-FACTORIAL HepG2 Assay for human Peroxisome Proliferator-activated Receptor alpha (PPARa) (AID 2283001);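 on AC50: potency for gain of reporter signal over DMSO so agonist or activator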
# Summary of the method: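 Exposure: 24 h, transiently transfected HepG2 cells. Endpoint: GAL4-UAS reporter mRNA, RT-PCR with capillary electrophoresis fluorescence. Baseline: DMSO; increases fitted.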
# [2] = molecular target: Peroxisome proliferator-activated receptor gamma (Homo sapiens) (UniProt P37231); experiment: ATG_PPARg_TRANS: Attagene TRANS-FACTORIAL HepG2 Assay for human Peroxisome Proliferator-activated Receptor-gamma (PPARg) (AID 2283007)
# Summary of the method: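 Endpoint reflects upward reporter mRNA change versus DMSO controls. Setup: transiently transfected HepG2, GAL4-UAS reporters driven by chimeric NR-Gal4, 24 h incubation, RT-PCR with capillary electrophoresis read-out.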
# [3] = molecular target: Nuclear receptor subfamily 1 group I member 2 (Homo sapiens) (UniProt O75469); experiment: ATG_PXR_TRANS: Attagene TRANS-FACTORIAL HepG2 Assay for human Pregnane X Receptor (PXR) (AID 2283008)
# Summary of the method: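 Transient HepG2 transfectants carrying multiplexed reporter transcription units; PXR activity read through a Gal4 chimera. 24 h exposure. RT-PCR/CE fluorescence; upward curve fit referenced to DMSO.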
# [4] = molecular target: Retinoic acid receptor alpha (Homo sapiens) (UniProt P10276); experiment: ATG_RARa_TRANS: Attagene TRANS-FACTORIAL HepG2 Assay for human Retinoic Acid Receptor alpha (RARa) (AID 2283005)
# Summary of the method: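 HepG2 cells transiently transfected with multiple reporter units expressing chimeric RARα-GAL4 fusion, with GAL4-UAS-driven reporters. After 24 h compound exposure, reporter mRNA induction quantified by RT-PCR and capillary electrophoresis with fluorescent labeling; gain-of-signal fitted relative to DMSO control.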
# [5] = molecular target: human RAR-related Orphan Receptor beta (RORb), RORB (gene 6096) (UniProt Q92753); experiment: ATG_RORb_TRANS: Attagene TRANS-FACTORIAL HepG2 Assay for human RAR-related Orphan Receptor beta (RORb) (AID 2283010)
# Summary of the method: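 HepG2, transient MRTU transfection (GAL4-UAS reporters, exogenous NR-Gal4 chimeras); 24 h compound exposure; total RNA → RT-PCR → 6-FAM primer extension → HpaI digest → CE fluorescence. Positive direction vs DMSO baseline.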
# [6] = molecular target: human Retinoic Acid Receptor gamma (RARg), RARG (gene 5916) (UniProt P13631); experiment: ATG_RARg_TRANS: Attagene TRANS-FACTORIAL HepG2 Assay for human Retinoic Acid Receptor gamma (RARg) (AID 2283009)
# Summary of the method: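 Readout: reporter transcript levels via RT-PCR, 6-FAM primer-extension labelling, HpaI digestion and capillary electrophoresis. Cells: HepG2 carrying transfected RARg-GAL4 chimera plus UAS reporter set. Dosing 24 h; DMSO negative control.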
# [7] = molecular target: human Peroxisome Proliferator-activated Receptor delta (PPARd), PPARD (gene 5467) (UniProt Q03181); experiment: ATG_PPARd_TRANS: Attagene TRANS-FACTORIAL HepG2 Assay for human Peroxisome Proliferator-activated Receptor delta (PPARd) (AID 2283002)
# Summary of the method: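 HepG2 cells transiently transfected with multiplexed GAL4-UAS reporter units and exogenous chimeric NR-Gal4 proteins; 24 h compound exposure. Reporter mRNA measured by RT-PCR, 6-FAM labelling, HpaI digestion and capillary electrophoresis; gain of signal versus DMSO.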
# Chain of human Retinoic Acid Receptor gamma (RARg), RARG (gene 5916) (P13631 whole entry, looked up, the tested form may be a part): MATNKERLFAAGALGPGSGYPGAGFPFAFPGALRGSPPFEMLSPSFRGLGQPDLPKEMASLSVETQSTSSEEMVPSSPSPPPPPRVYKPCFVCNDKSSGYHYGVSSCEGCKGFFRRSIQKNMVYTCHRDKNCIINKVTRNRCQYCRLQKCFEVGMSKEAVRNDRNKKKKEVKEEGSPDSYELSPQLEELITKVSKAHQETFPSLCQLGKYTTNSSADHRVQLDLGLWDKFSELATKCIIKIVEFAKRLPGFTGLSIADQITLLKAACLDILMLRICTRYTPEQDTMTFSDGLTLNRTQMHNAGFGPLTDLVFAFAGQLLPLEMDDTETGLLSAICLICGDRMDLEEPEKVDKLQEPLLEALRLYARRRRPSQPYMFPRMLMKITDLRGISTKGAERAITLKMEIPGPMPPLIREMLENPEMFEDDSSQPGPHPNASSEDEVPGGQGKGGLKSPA
# Chain of Peroxisome proliferator-activated receptor gamma (Homo sapiens) (P37231 whole entry, looked up, the tested form may be a part): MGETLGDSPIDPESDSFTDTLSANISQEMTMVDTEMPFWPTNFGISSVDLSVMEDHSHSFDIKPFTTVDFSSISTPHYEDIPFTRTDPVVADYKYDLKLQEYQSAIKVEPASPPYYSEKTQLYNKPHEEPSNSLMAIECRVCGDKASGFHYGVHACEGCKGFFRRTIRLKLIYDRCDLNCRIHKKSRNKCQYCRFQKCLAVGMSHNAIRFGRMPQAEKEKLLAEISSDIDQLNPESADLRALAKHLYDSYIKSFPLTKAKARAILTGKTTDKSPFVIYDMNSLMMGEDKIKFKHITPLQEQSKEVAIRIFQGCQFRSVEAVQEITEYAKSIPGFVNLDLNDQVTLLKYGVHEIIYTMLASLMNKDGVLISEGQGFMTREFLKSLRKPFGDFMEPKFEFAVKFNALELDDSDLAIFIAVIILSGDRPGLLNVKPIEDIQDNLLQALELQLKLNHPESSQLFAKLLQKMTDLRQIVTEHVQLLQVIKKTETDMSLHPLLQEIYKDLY
# Chain of human Peroxisome Proliferator-activated Receptor alpha (PPARa), PPARA (gene 5465) (Q07869 whole entry, looked up, the tested form may be a part): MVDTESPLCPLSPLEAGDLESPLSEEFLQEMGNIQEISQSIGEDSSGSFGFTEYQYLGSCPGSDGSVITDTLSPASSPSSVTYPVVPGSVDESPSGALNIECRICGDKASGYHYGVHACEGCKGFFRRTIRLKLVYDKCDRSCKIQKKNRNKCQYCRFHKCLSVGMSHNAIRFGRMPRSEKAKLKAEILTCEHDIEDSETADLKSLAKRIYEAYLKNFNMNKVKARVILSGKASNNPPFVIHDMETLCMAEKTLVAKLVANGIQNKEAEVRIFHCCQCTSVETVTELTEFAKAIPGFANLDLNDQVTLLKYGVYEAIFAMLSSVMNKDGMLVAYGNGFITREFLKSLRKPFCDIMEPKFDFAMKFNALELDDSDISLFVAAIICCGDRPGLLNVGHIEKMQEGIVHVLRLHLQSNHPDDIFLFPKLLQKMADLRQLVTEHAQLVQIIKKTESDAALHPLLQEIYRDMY
# Chain of Retinoic acid receptor alpha (Homo sapiens) (P10276 whole entry, looked up, the tested form may be a part): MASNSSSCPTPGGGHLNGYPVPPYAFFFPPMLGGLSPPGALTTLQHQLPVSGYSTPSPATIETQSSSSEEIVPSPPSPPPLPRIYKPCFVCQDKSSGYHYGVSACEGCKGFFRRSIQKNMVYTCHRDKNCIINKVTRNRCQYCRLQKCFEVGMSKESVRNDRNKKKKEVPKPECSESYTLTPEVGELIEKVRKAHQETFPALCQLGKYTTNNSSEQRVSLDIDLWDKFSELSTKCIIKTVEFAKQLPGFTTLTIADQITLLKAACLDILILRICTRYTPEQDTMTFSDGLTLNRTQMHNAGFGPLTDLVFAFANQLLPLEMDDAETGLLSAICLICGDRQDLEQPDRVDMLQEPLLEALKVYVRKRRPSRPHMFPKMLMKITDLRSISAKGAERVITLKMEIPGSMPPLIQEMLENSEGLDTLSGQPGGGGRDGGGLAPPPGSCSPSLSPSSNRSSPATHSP
# Chain of Nuclear receptor subfamily 1 group I member 2 (Homo sapiens) (O75469 whole entry, looked up, the tested form may be a part): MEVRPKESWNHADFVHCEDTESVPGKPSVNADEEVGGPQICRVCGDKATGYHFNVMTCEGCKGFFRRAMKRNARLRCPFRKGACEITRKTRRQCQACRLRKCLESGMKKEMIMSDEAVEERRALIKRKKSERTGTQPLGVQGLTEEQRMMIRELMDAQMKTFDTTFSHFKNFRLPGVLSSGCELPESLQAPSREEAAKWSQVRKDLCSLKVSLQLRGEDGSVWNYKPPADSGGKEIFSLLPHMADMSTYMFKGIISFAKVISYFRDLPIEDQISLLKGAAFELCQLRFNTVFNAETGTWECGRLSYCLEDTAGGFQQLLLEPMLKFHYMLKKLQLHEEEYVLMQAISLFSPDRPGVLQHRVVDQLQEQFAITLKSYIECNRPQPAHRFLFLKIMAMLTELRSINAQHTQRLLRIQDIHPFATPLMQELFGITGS
# Chain of human RAR-related Orphan Receptor beta (RORb), RORB (gene 6096) (Q92753 whole entry, looked up, the tested form may be a part): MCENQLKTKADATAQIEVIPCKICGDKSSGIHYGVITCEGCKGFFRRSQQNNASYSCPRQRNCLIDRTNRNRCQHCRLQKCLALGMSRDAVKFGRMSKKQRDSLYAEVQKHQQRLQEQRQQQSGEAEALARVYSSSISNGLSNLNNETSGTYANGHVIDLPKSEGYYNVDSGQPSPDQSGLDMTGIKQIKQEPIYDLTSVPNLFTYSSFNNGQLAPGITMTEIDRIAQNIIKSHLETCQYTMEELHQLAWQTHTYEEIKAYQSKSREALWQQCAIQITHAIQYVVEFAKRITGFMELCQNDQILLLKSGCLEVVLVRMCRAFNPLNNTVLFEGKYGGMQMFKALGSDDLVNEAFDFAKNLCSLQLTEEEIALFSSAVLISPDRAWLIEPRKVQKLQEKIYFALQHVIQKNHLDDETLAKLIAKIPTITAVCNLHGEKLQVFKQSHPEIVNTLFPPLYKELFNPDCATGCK
# Chain of human Peroxisome Proliferator-activated Receptor delta (PPARd), PPARD (gene 5467) (Q03181 whole entry, looked up, the tested form may be a part): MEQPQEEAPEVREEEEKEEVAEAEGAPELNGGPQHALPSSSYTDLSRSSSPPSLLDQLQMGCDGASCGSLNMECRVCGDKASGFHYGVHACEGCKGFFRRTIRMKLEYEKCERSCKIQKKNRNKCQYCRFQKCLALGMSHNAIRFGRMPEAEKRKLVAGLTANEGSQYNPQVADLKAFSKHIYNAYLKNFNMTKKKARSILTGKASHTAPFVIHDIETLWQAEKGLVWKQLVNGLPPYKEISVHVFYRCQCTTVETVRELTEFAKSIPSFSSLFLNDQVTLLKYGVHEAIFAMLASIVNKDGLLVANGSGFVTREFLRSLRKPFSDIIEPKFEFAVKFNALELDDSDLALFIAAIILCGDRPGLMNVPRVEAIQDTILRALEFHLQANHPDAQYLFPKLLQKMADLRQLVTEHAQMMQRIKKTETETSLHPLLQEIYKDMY
structure (smiles),measurement,setting,value
CCCCCCCC/C=C\CCCCCCCC(=O)OCCO,AC50,[1],8.71 µM (active)
same,AC50,[2],4.78 µM (active)
same,outcome,[3],inactive
O=S(=O)(O)c1ccccc1C=Cc1ccc(-c2ccc(C=Cc3ccccc3S(=O)(=O)O)cc2)cc1,outcome,[1],inactive
same,outcome,[4],inactive
same,outcome,[2],inactive
CCCCCC/C=C\CCCCCCCC(=O)O,outcome,[1],inactive
same,outcome,[4],inactive
same,outcome,[2],inactive
same,outcome,[5],inactive
Cc1ccc(N/N=c2\c(=O)cc/c(=N/Nc3ccc(S(=O)(=O)O)cc3)c2=O)c(C)c1,outcome,[1],inactive
same,outcome,[2],inactive
same,outcome,[3],inactive
N#CCc1ccc(Cl)cc1Cl,outcome,[1],inactive
same,outcome,[2],inactive
same,outcome,[3],inactive
Cc1cc(C)c(C(=O)O)c(C)c1,AC50,[1],33.7 µM (active)
same,outcome,[4],inactive
same,outcome,[2],inactive
same,outcome,[3],inactive
same,outcome,[5],inactive
CC(C)c1ccc(C#N)cc1,outcome,[1],inactive
same,outcome,[4],inactive
same,outcome,[3],inactive
same,outcome,[5],inactive
FC(F)=C(F)OC(F)(F)C(F)(F)C(F)(F)F,outcome,[1],inactive
same,outcome,[2],inactive
same,outcome,[3],inactive
CC(C)(Oc1ccc(C2CC2(Cl)Cl)cc1)C(=O)O (stereo not drawn),AC50,[1],0.975 µM (active)
same,outcome,[4],inactive
same,outcome,[3],inactive
same,outcome,[6],inactive
C=CC(=O)OCCC(=O)O,outcome,[1],inactive
same,outcome,[2],inactive
same,outcome,[3],inactive
Cc1ccc2oc(=O)ccc2c1,outcome,[1],inactive
same,outcome,[4],inactive
same,outcome,[3],inactive
same,outcome,[5],inactive
CC(C)(C)C(=O)C=Cc1ccc(Cl)cc1,AC50,[1],24.7 µM (active)
same,AC50,[2],26.6 µM (active)
same,AC50,[3],26.2 µM (active)
FC(F)(F)C(=NOCC1OCCO1)c1ccc(Cl)cc1,outcome,[1],inactive
same,outcome,[2],inactive
same,outcome,[3],inactive
O=P(O)(O)Oc1ccccc1,outcome,[1],inactive
same,outcome,[4],inactive
O=C(O)c1cc(Cl)cc([N+](=O)[O-])c1Cl,outcome,[1],inactive
same,outcome,[2],inactive
same,outcome,[3],inactive
COc1ccc(-c2coc3cc(O)ccc3c2=O)cc1,outcome,[1],inactive
same,outcome,[2],inactive
same,outcome,[3],inactive
CC(C)=CC1CC(C)CCO1 (stereo not drawn),outcome,[1],inactive
same,outcome,[4],inactive
CCCCC/C=C\CCC=O,outcome,[1],inactive
same,AC50,[2],53.6 µM (active)
same,outcome,[3],inactive
CC(=O)NS(=O)(=O)c1ccc(N)cc1,outcome,[1],inactive
same,outcome,[4],inactive
same,outcome,[3],inactive
same,outcome,[6],inactive
CCOC(=O)c1ccc(N(C)C)cc1,outcome,[1],inactive
same,outcome,[2],inactive
same,AC50,[3],27.5 µM (active)
CCCCCCCCCCOC(C)=O,outcome,[1],inactive
same,outcome,[2],inactive
same,outcome,[3],inactive
CCCCCCCC/C=C\CCCCCCCC(=O)O,AC50,[1],21.8 µM (active)
same,AC50,[2],18.8 µM (active)
same,outcome,[3],inactive
Cc1cccc(C(=O)O)c1,outcome,[1],inactive
same,outcome,[4],inactive
same,outcome,[2],inactive
same,outcome,[3],inactive
same,outcome,[6],inactive
C=CCCCCCCCCC(=O)OCCCC,outcome,[1],inactive
same,AC50,[2],67.8 µM (active)
same,outcome,[3],inactive
Cc1cccc(OCCOc2cccc(C)c2)c1,outcome,[1],inactive
same,AC50,[2],25.7 µM (active)
same,outcome,[3],inactive
OCCN(CCO)c1ccccc1,outcome,[1],inactive
same,outcome,[4],inactive
same,outcome,[2],inactive
same,outcome,[3],inactive
[Cl][Bi]([Cl])([c]1ccccc1)([c]1ccccc1)[c]1ccccc1,AC50,[1],5.11 µM (active)
same,AC50,[2],1.17 µM (active)
same,outcome,[3],inactive
COc1ccc([C@@H]2CC(=O)c3c(O)cc(O[C@@H]4O[C@H](CO[C@@H]5O[C@@H](C)[C@H](O)[C@@H](O)[C@H]5O)[C@@H](O)[C@H](O)[C@H]4O)cc3O2)cc1OC,outcome,[1],inactive
same,outcome,[2],inactive
same,outcome,[3],inactive
same,outcome,[6],inactive
O=C1CCCCCN1SSN1CCCCCC1=O,outcome,[1],inactive
same,outcome,[2],inactive
CCCCCCC1(C)CCC(=O)O1 (stereo not drawn),outcome,[1],inactive
same,outcome,[2],inactive
same,AC50,[3],33.2 µM (active)
CCCCOCCOC(=O)COc1nc(Cl)c(Cl)cc1Cl,outcome,[1],inactive
same,outcome,[4],inactive
same,AC50,[2],60.1 µM (active)
same,outcome,[3],inactive
O=C(c1ccccc1)c1ccc(O)c(O)c1O,outcome,[1],inactive
same,outcome,[4],inactive
same,AC50,[2],47 µM (active)
same,AC50,[3],24 µM (active)
Cc1cc(O)c(Cl)c(C)c1Cl,outcome,[1],inactive
same,AC50,[2],21.9 µM (active)
same,AC50,[3],26.4 µM (active)
C=C(C)C(=O)OCCOc1ccccc1,outcome,[1],inactive
same,AC50,[2],28.5 µM (active)
same,outcome,[3],inactive
CCc1ccc2c(c1)C(=O)c1ccccc1C2=O,outcome,[1],inactive
same,AC50,[2],24.3 µM (active)
same,AC50,[3],4.34 µM (active)
CCN(CC)c1ccc(C(=O)c2ccccc2C(=O)O)c(O)c1,outcome,[1],inactive
same,AC50,[2],30 µM (active)
same,AC50,[3],0.611 µM (active)
CC(C)(C)c1ccc(OC(=O)c2ccccc2O)cc1,outcome,[1],inactive
same,outcome,[2],inactive
same,outcome,[3],inactive
c1cc(C(c2ccc(OCC3CO3)cc2)C(c2ccc(OCC3CO3)cc2)c2ccc(OCC3CO3)cc2)ccc1OCC1CO1 (stereo not drawn),outcome,[7],inactive
same,outcome,[4],inactive
same,outcome,[2],inactive
same,outcome,[3],inactive
CC(=O)OCC(=O)[C@@]12N=C(C)O[C@@H]1C[C@H]1[C@@H]3CCC4=CC(=O)C=C[C@]4(C)[C@H]3[C@@H](O)C[C@@]12C,outcome,[7],inactive
same,outcome,[2],inactive
same,outcome,[3],inactive
